From PubChem BioAssay (NCATS)
Where “and” joins values, the source holds several entries; their conditions need not be identical. Identical values can stand only once. Inconclusive results are not listed. Values without a mark were called inactive. Calls of active or inactive are those of the source. The call rests on the fitted dose curve; in most records, active means well fitted inhibition curve with a large enough effect; inconclusive means small, poorly fitted or top-dose-only effect; inactive means flat fitted curve, though single readings scatter.

Experiments:
[1] = Drug repurposing screens with cells derived from glioblastoma tumor samples (AID 1345199); settings: GBM patient neurospheres viability, ATP luminescence, 48 h; further: nearly all actives have a fitted effect of over 40% in size
Method in brief: (§1)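 Four patient lines of CD133+ GBM neurospheres were screened at several concentrations; hits were retested in those lines plus three slower-growing GBM lines, using 48-hour treatment and ATP-based viability.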

[2] = test system: astro; assay: as above; settings: viability, ATP luminescence, 48 h; series mostly up to 45.9 µM
Method in brief: as §1

[3] = at 46.1 µM (top of the series), tumour line C
[4] = at 45.9 µM (top of the series), tumour line B
[5] = at 45.9 µM (top of the series), tumour line D
On the % scale 0 is the no-effect control and ±100 the full control effect; potency means the concentration at half of the fitted maximal effect.

O=[N+]([O-])c1cc(I)c(O)c(I)c1
activity, negative = cell killing [1, 3]: -4.29%
Potency ([1]; tumour line A): 25.1 µM (active)
Potency ([1]; tumour line D): 22.4 µM (active)
Potency [2]: 35.5 µM (active)

O=C1CN(O)C(c2ccccc2)=c2cc(Cl)ccc2=N1
activity, negative = cell killing [1, 4]: -13.2%
activity, negative = cell killing [1, 5]: -10.4%
activity, negative = cell killing [1, 3]: -13.2%
Potency [2]: inactive

C=CC[C@]1(O)CC[C@H]2[C@@H]3CCC4=CCCC[C@@H]4[C@H]3CC[C@@]21C
activity, negative = cell killing [1, 3]: -3.65%
Potency ([1]; tumour line A): 12.6 µM (active)
Potency [2]: inactive

c1ccc2sc(SNC3CCCCC3)nc2c1
activity, negative = cell killing [1, 4]: -13.7%
activity, negative = cell killing [1, 5]: -11.7%
activity, negative = cell killing [1, 3]: -8.99%
Potency [2]: inactive

C[C@@H]1[C@@H]2Cc3ccc(O)cc3[C@@]1(C)CCN2CC1CC1
activity, negative = cell killing [1, 4]: -1.24%
activity, negative = cell killing [1, 5]: -18.9%
activity, negative = cell killing [1, 3]: 6.7%
Potency [2]: inactive

CC[C@H]1[C@@H]2C[C@H]3[C@@H]4N(C)c5ccccc5[C@]45C[C@@H](C2[C@H]5O)N3[C@@H]1O (stereo not given in full)
activity, negative = cell killing ([1]; at 20 µM (top of the series), tumour line C): 5.4%
activity, negative = cell killing ([1]; at 21.2 µM (top of the series), tumour line B): 2.75%
activity, negative = cell killing ([1]; at 21.2 µM (top of the series), tumour line D): 6.31%
Potency [2]: inactive

CNC1(c2ccccc2Cl)CCCCC1=O (stereo not given)
activity, negative = cell killing [1, 4]: -12.1% and -12.4%
activity, negative = cell killing [1, 5]: -13.4% and -12.7%
activity, negative = cell killing [1, 3]: -5.45%
Potency [2]: inactive

C[C@H]1CCC[C@H](O)CCCCCc2cc(O)cc(O)c2C(=O)O1
activity, negative = cell killing [1, 3]: 1.42%
Potency ([1]; tumour line A): 12.6 µM (active)
Potency ([1]; tumour line D): 35.5 µM (active)
Potency [2]: inactive

CCOP(=O)(OCC)O/C(=C/Cl)c1ccc(Cl)cc1Cl
activity, negative = cell killing [1, 4]: -17.8%
activity, negative = cell killing [1, 5]: -23.4%
Potency ([1]; tumour line A): 12.6 µM (active)
Potency [2]: inactive
